Experiment in all cases: HT-SELEX; high values mean tight binding
Conditions in all cases: protein: recombinant; vector His6-GST; dsDNA, one strand shown

The target of one test is T1, SALL4 ZFC4 WT (HT-SELEX) (Mus musculus, UniProt Q8BX22 870-940).
T1 sequence: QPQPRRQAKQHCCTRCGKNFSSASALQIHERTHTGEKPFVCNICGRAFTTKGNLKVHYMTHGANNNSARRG
Put shortly:
(§1)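 DNA from a random library (1.5 µg in the first cycle, 200 ng afterwards) was incubated with purified recombinant mouse SALL4 zinc finger cluster 4, residues 870–940 (1 µg), for 10 min at room temperature in 100 µl buffer: 10 mM Tris–HCl pH 7.5, 50 mM NaCl, poly(dI-dC), DTT. Bound complexes were pulled down on Ni2+ beads, washed and PCR-amplified, and the selection was repeated for up to 6 cycles in triplicate. MiSeq reads were scanned for 6-mers, and binding signal is each canonical k-mer's read fraction as fold change over the initial random library.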

Test [1] deals with T2, SALL4 ZFC4 R900W (HT-SELEX) (Mus musculus, UniProt Q8BX22 870-940, R900W).
T2 sequence: T1 sequence with R31W
In outline:
as §1

Test [2] concerns the target T3, SALL4 ZFC4 G921D (HT-SELEX) (Mus musculus, UniProt Q8BX22 870-940, G921D).
T3 sequence: T1 sequence with G52D
Put shortly:
as §1

Changes are numbered by the printed parent chain.

The text below walks through data of PMC9838217, “Structure of SALL4 zinc finger domain reveals link between AT-rich DNA binding and Okihiro syndrome”.

Consider ATATGG, for which the binding signal with SALL4 ZFC4 WT (HT-SELEX) turned out to be 1.44 ± 0.131 fold-change vs cycle 0; in test [1] it was 1.33 ± 0.0761 fold-change vs cycle 0; in test [2], 1.28 ± 0.0676 fold-change vs cycle 0.

For AAGGTG, the binding signal with SALL4 ZFC4 WT (HT-SELEX) worked out at 0.806 ± 0.0296 fold-change vs cycle 0; in test [1], 0.944 ± 0.0313 fold-change vs cycle 0; in test [2], 0.95 ± 0.0211 fold-change vs cycle 0.

Consider CAATTA, for which the binding signal with SALL4 ZFC4 WT (HT-SELEX) is 1.91 ± 0.128 fold-change vs cycle 0; in test [1] it was 1.83 ± 0.147 fold-change vs cycle 0; in test [2] it was 1.71 ± 0.164 fold-change vs cycle 0.

Consider GTTAAC, for which the binding signal with SALL4 ZFC4 WT (HT-SELEX) worked out at 1.39 ± 0.126 fold-change vs cycle 0; in test [1] it was 1.53 ± 0.0957 fold-change vs cycle 0; in test [2], 1.38 ± 0.101 fold-change vs cycle 0.

As to CTTAAG, the binding signal in the test with SALL4 ZFC4 WT (HT-SELEX) amounted to 1.38 ± 0.0318 fold-change vs cycle 0; in test [1], 1.56 ± 0.0368 fold-change vs cycle 0; in test [2], 1.46 ± 0.11 fold-change vs cycle 0.

Turning to ACGAAG, the binding signal turned out to be 0.736 ± 0.0281 fold-change vs cycle 0 with SALL4 ZFC4 WT (HT-SELEX), 0.869 ± 0.0387 fold-change vs cycle 0 in test [1] and 0.9 ± 0.0184 fold-change vs cycle 0 in test [2].

With CAAATA, the binding signal with SALL4 ZFC4 WT (HT-SELEX) came out at 1.9 ± 0.117 fold-change vs cycle 0; in test [1], 1.72 ± 0.1 fold-change vs cycle 0; in test [2] it was 1.55 ± 0.137 fold-change vs cycle 0.

Regarding AATCGT, the binding signal with SALL4 ZFC4 WT (HT-SELEX) amounted to 1.18 ± 0.0336 fold-change vs cycle 0; in test [1] it was 1.21 ± 0.0227 fold-change vs cycle 0; in test [2] it was 1.23 ± 0.0244 fold-change vs cycle 0.

For the sequence TAACCA, the binding signal was found to be 1.42 ± 0.042 fold-change vs cycle 0 in the test with SALL4 ZFC4 WT (HT-SELEX), 1.47 ± 0.047 fold-change vs cycle 0 in test [1] and 1.37 ± 0.0838 fold-change vs cycle 0 in test [2].

Consider AGACTC, for which the binding signal came out at 0.806 ± 0.0153 fold-change vs cycle 0 with SALL4 ZFC4 WT (HT-SELEX), 0.928 ± 0.0387 fold-change vs cycle 0 in test [1] and 1.01 ± 0.0334 fold-change vs cycle 0 in test [2].

Regarding CGTTAA, the values for the binding signal (with SALL4 ZFC4 WT (HT-SELEX); in test [1]; in test [2]) were 1.13 ± 0.0737 fold-change vs cycle 0, 1.25 ± 0.0783 fold-change vs cycle 0 and 1.17 ± 0.0825 fold-change vs cycle 0, respectively.

For the sequence GTAAGA, the binding signal came out at 1.45 ± 0.0375 fold-change vs cycle 0 with SALL4 ZFC4 WT (HT-SELEX), 1.6 ± 0.0704 fold-change vs cycle 0 in test [1] and 1.42 ± 0.0981 fold-change vs cycle 0 in test [2].

For ATAGTG, the binding signal with SALL4 ZFC4 WT (HT-SELEX) was found to be 1.28 ± 0.0269 fold-change vs cycle 0; in test [1], 1.33 ± 0.0375 fold-change vs cycle 0; in test [2] it was 1.31 ± 0.0797 fold-change vs cycle 0.

Turning to GAACGA, the binding signal was determined as 0.753 ± 0.0422 fold-change vs cycle 0 in the test with SALL4 ZFC4 WT (HT-SELEX), 0.856 ± 0.0556 fold-change vs cycle 0 in test [1] and 0.9 ± 0.0297 fold-change vs cycle 0 in test [2].

With GTTGGA, the binding signal in the test with SALL4 ZFC4 WT (HT-SELEX) was 0.713 ± 0.0283 fold-change vs cycle 0; in test [1] it was 0.83 ± 0.0624 fold-change vs cycle 0; in test [2], 0.883 ± 0.0383 fold-change vs cycle 0.

In the case of GGCAAA, the binding signal with SALL4 ZFC4 WT (HT-SELEX) was 0.399 ± 0.0111 fold-change vs cycle 0; in test [1] it was 0.457 ± 0.0213 fold-change vs cycle 0; in test [2] it was 0.604 ± 0.0748 fold-change vs cycle 0.

As to ATAATG, the binding signal turned out to be 2.28 ± 0.148 fold-change vs cycle 0 with SALL4 ZFC4 WT (HT-SELEX), 2.02 ± 0.123 fold-change vs cycle 0 in test [1] and 1.81 ± 0.182 fold-change vs cycle 0 in test [2].

Turning to TTGAAA, the binding signal with SALL4 ZFC4 WT (HT-SELEX) was found to be 1.92 ± 0.106 fold-change vs cycle 0; in test [1], 1.88 ± 0.0943 fold-change vs cycle 0; in test [2] it was 1.7 ± 0.131 fold-change vs cycle 0.

On to ACAGTG, for which the binding signal with SALL4 ZFC4 WT (HT-SELEX) came out at 0.745 ± 0.062 fold-change vs cycle 0; in test [1], 0.869 ± 0.0495 fold-change vs cycle 0; in test [2] it was 0.895 ± 0.0488 fold-change vs cycle 0.

As for GGGTAC, the binding signal with SALL4 ZFC4 WT (HT-SELEX) was 0.482 ± 0.0239 fold-change vs cycle 0; in test [1], 0.556 ± 0.011 fold-change vs cycle 0; in test [2] it was 0.641 ± 0.0594 fold-change vs cycle 0.

For the sequence AGGAAG, the binding signal with SALL4 ZFC4 WT (HT-SELEX) turned out to be 0.939 ± 0.0254 fold-change vs cycle 0; in test [1], 1.172 ± 0.0114 fold-change vs cycle 0; in test [2] it was 1.11 ± 0.034 fold-change vs cycle 0.

For the sequence TCTAGA, the results for the binding signal (in the test with SALL4 ZFC4 WT (HT-SELEX); in test [1]; in test [2]) were 1.32 ± 0.134 fold-change vs cycle 0, 1.49 ± 0.119 fold-change vs cycle 0 and 1.41 ± 0.147 fold-change vs cycle 0, respectively.

Take GATAGA: the binding signal is 1.32 ± 0.045 fold-change vs cycle 0 in the test with SALL4 ZFC4 WT (HT-SELEX), 1.46 ± 0.0749 fold-change vs cycle 0 in test [1] and 1.38 ± 0.128 fold-change vs cycle 0 in test [2].

As to CCTGAA, the binding signal stood at 0.792 ± 0.0306 fold-change vs cycle 0 with SALL4 ZFC4 WT (HT-SELEX), 0.933 ± 0.0447 fold-change vs cycle 0 in test [1] and 0.951 ± 0.0276 fold-change vs cycle 0 in test [2].

With GAAGCA, the figures for the binding signal (in the test with SALL4 ZFC4 WT (HT-SELEX); in test [1]; in test [2]) were 0.667 ± 0.0348 fold-change vs cycle 0, 0.784 ± 0.0247 fold-change vs cycle 0 and 0.88 ± 0.0121 fold-change vs cycle 0, respectively.

Consider CAGTGG, for which the values for the binding signal (in the test with SALL4 ZFC4 WT (HT-SELEX); in test [1]; in test [2]) were 0.426 ± 0.0423 fold-change vs cycle 0, 0.497 ± 0.0328 fold-change vs cycle 0 and 0.595 ± 0.0248 fold-change vs cycle 0, respectively.

On to CTCCTC, for which the binding signal was found to be 0.611 ± 0.00845 fold-change vs cycle 0 in the test with SALL4 ZFC4 WT (HT-SELEX), 0.705 ± 0.0481 fold-change vs cycle 0 in test [1] and 0.774 ± 0.0379 fold-change vs cycle 0 in test [2].

In the case of ATAATC, the binding signal was determined as 2.69 ± 0.205 fold-change vs cycle 0 with SALL4 ZFC4 WT (HT-SELEX), 2.05 ± 0.113 fold-change vs cycle 0 in test [1] and 1.81 ± 0.145 fold-change vs cycle 0 in test [2].

Regarding CACATC, the values for the binding signal (in the test with SALL4 ZFC4 WT (HT-SELEX); in test [1]; in test [2]) were 0.757 ± 0.0342 fold-change vs cycle 0, 0.861 ± 0.0321 fold-change vs cycle 0 and 0.929 ± 0.0433 fold-change vs cycle 0, respectively.

As for GGTGAC, the binding signal with SALL4 ZFC4 WT (HT-SELEX) was determined as 0.454 ± 0.0238 fold-change vs cycle 0; in test [1], 0.526 ± 0.0318 fold-change vs cycle 0; in test [2], 0.642 ± 0.0609 fold-change vs cycle 0.
